Shown are actives, neighbours in structure and some others; about 2% of the full set was active somewhere.
Abeta rescue – A-beta toxicity reversal in yeast; yeast expressing A-beta42, growth rescue, OD600, 48 h; response scale: 0% DMSO, 100% iron-clioquinol control; Potency, µM (highest dose often 46.1 µM), most hits filed as activators; 410,000 compounds, 0.063% hits; also: nearly all actives have a fitted effect of over 55% in size
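Growth rescue measured by 600 nm absorbance after 48 h yeast culture at 30 C with compound. Values normalized between DMSO and an equimolar ferric chloride plus clioquinol control.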
Rango complex inh – prevents formation of the Rango-importin beta complex | Potency, µM (top dose mostly 92.2 µM), for inactives: at the top dose inhibition of complex formation | Rango CFP/YFP FRET sensor + importin beta, 45 min | AID 540263 | 340,000 compounds, 0.031% hits; calls by dose curve;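 also: 0% = DMSO wells and 100% = buffer wells lacking importin beta; nearly all actives have a fitted effect of over 15% in size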
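FRET biosensor (snurportin 1 IBB flanked by EYFP and cerulean), 50 nM, with compound 5 min, then 0.125 microM importin beta in PBS, 1 mM DTT, 0.02% Tween-20, 0.1% BSA. CFP/YFP ratio read after 45 min at room temperature; pre-read flags interference.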
S-ASM inh – human S-ASM enzyme inhibition; placental ASM, HMU-PC fluorogenic substrate, 60 min; Potency, µM (series often up to 57.5 µM), for inactives: top-dose activity change, negative = inhibition, usual class: inhibitors; 340,000 compounds, 0.006% hits
Target sequence (P17405 47-631 limits assumed): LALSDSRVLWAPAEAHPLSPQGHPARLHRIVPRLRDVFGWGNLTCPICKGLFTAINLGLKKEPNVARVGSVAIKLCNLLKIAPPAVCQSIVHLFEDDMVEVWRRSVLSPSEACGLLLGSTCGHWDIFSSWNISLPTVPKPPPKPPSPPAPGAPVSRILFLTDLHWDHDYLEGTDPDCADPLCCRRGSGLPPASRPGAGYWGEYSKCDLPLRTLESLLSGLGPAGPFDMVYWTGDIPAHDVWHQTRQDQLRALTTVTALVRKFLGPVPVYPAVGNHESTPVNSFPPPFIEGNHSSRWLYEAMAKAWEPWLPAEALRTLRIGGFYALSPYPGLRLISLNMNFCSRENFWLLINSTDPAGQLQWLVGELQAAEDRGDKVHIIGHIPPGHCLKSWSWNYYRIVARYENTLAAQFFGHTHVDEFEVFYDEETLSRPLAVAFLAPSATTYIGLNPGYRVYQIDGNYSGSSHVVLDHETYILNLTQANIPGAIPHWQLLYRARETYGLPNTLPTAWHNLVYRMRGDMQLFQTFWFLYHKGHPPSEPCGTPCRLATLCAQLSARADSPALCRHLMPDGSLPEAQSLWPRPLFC
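qHTS format. ASM enzyme prepared from human placenta hydrolyses the fluorogenic substrate HMU-PC0 (9 uM final) over 60 min at 37 °C after a 10 min compound preincubation.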
Rango dissoc inh – inhibitors of RanGTP-induced Rango-importin beta complex dissociation. O95149+P62826. AID 540253. Potency, µM (doses to about 46.1 µM), for inactives: at the top dose activity change, negative = inhibition. Biochemical FRET Rango-importin beta, RanGTP-induced dissociation. 340,000 compounds, 0.071% hits; calls by dose curve; also: % of control where 0% means no effect; nearly all actives have a fitted effect of over 45% in size
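Compounds sat 5 min at room temperature with 0.1 uM Rango biosensor plus 0.25 uM importin beta, then FRET pre-read. RanGTP-RCC1 (0.6 uM Ran, 2mM GTP, 0.2 uM RCC1) added for 45 min, and the CFP/YFP post-read measured blocked complex dissociation.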
TDP43 rescue – TDP-43 toxicity inhibition in yeast | 410,000 compounds, 1.8% hits | AID 652104 | Potency, µM (titrated, usually from 46.1 µM), without a hit: at the top dose growth rescue (activation), most hits filed as activators | TDP-43 expressing yeast growth rescue, BacTiter-Glo, 24 h; also: % of control where 0% means no effect; nearly all actives have a fitted effect of over 50% in size
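In this qHTS, compounds that restore growth of yeast expressing TDP-43 appear as activators. Cells (OD600=0.02, galactose medium, raffinose-pregrown) are incubated with compound 24 hr at 30 deg C and growth is quantified by BacTiter-Glo.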
aSyn yeast inh – alpha-synuclein toxicity inhibition in yeast; Yeast expressing alpha-synuclein, growth rescue, BacTiter-Glo, 24 h; Potency, µM (doses to about 46.1 µM), for the others: top-dose growth rescue (activation), actives largely listed as activators; 370,000 compounds, 0.14% hits; AID 652106; also: % of control where 0% means no effect; nearly all actives have a fitted effect of over 65% in size
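Readout is rescue of growth in alpha-synuclein-expressing yeast, so inhibitors of toxicity appear as activators. Growth after 24 hr at 30 deg C in galactose medium is quantified by luminescence.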
Active calls of the source: *; i = inactive; ? = inconclusive; / = not tested or not shown; [ ] = dose if it differs, or a comment. Unless noted, calls follow the shape of the dose curve; as a rule, active = well fitted curve in the direction sought with a large enough effect; inconclusive = small, poorly fitted or top-dose-only effect, or another doubt; inactive = no such curve, though single readings can be large; an effect the other way counts as inactive or inconclusive. Potency is read from the fitted curve at half-maximal effect.

SMILES	Abeta rescue	Rango complex inh	S-ASM inh	Rango dissoc inh	TDP43 rescue	aSyn yeast inh
COc1cc2c(NC3CCN(C)CC3)nc(N3CCN(C)CC3)nc2cc1OCCCN(C)C	/	/	/	/	/	-18%
COC(=O)c1ccccc1NC(=O)c1ccc(=O)n(Cc2cccc(C)c2)c1	i	/	/	/	32µM*	0%
CCc1ccccc1NC(=O)Cn1nc(N2CCN(c3ccccc3OC)CC2)ccc1=O	i	/	/	/	-8%	/
CC(C)C1C(=O)N(Cc2cn(CCC3OCCO3)nn2)CCS(=O)(=O)N1Cc1ccc(-c2ccncc2)cc1 (stereo not given)	i	/	/	/	18%	-2%
O=C(NCc1ccccc1Cl)C1CCN(S(=O)(=O)c2ccc3c(c2)CCCN3C(=O)C2CCC2)CC1	i	/	/	/	9%	/
O=C(Nc1ccccc1)c1cc2c(-c3ccccc3)nn(-c3ccccc3)c2s1	i	/	/	/	16%	-5%
C=CCNc1nc(NC2CCN(C)CC2)c2cc(OC)c(OC)cc2n1	/	/	/	/	/	0%
S=C(NCc1ccccc1)Nc1cccc(Cl)c1	i	0%	2%	-18%	28µM*	-11%
CCOC(=O)[C@]12CCCC=C1N(Cc1ccc(Cl)cc1Cl)C(=O)[C@H](CC(=O)N1CCN(C(=O)c3ccco3)CC1)C2	i	/	/	/	16µM*	29%
Cc1ccc(C(=O)Nc2cccc(O)c2)cc1S(=O)(=O)N1CCCCCC1	i	1%	-5%	-8%	0%	-5%
CC(C)(C)c1ccc(Nc2n[nH]c3ccccc23)cc1	i	/	/	/	35µM*	6%
CCOc1ccc(NC(=O)NCCc2c(C)nn(C)c2C)cc1	i	/	/	/	0%	/
COc1ccc(-c2cc(C(C)=O)c(C)n2CCC(=O)NCc2ccc(F)cc2)cc1	i	/	/	/	14%	/
CCc1nc(SCC(=O)Nc2nc3c(s2)CCCC3)c2ccccc2n1	i	-1%	-12%	0%	10µM*	-6%
COc1ccc2c(c1)-c1ccccc1S(=O)(=O)N(C)C2	i	-6%	-4%	-7%	?	2%
O=C(COc1ccc(Cl)cc1)NCC(c1ccco1)S(=O)(=O)c1ccccc1 (stereo not given)	i	/	/	/	6%	/
Cc1ccccc1-c1cc2nc(OCC3CCCO3)n(C)c(=O)c2s1 (stereo not given)	i	/	/	/	?	26%
Cc1cccc(-n2ncc(C(=O)Nc3ccc4c(c3)OCO4)c2C2CCN(C(=O)OC(C)(C)C)CC2)c1	i	/	/	/	8%	/
CC(Sc1nnc2ccc3ccccc3n12)C(=O)Nc1ccc(Cl)cc1 (stereo not given)	i	/	/	/	15%	/
COc1ccccc1/C=C/c1nc2ccccc2n1C(C)C	i	/	/	/	17%	/
CN(C(=O)c1ccc(COc2ccccc2Cl)o1)c1ccccc1	i	2%	-3%	9%	10µM*	-1%
COc1ccc(-c2nc(CNC(=O)Nc3ccccc3)c(C)o2)cc1	i	/	/	/	-1%	/
Cc1ccc(-c2nc(C(=O)NCc3ccccc3Cl)c3n2CCCCC3)cc1	i	/	/	/	35µM*	12%
O=C(NNc1ccccc1)c1ccc(Cl)c(Cl)c1	i	-1%	-2%	-3%	13µM*	?
COc1cc(OC)cc(C(=O)O/N=C(\N)c2cccc(C)c2)c1	i	1%	-2%	-1%	?	-49%
SMILES	Abeta rescue	Rango complex inh	S-ASM inh	Rango dissoc inh	TDP43 rescue	aSyn yeast inh
CC(=O)Nc1nnc(-c2ccc3c(c2)CCCC3)o1	i	-1%	-1%	-9%	32µM*	-10%
Cc1nc2c(O)c3c(c(O)c2nc1C)C1C=CC3CC1	i	7%	-2%	23%	13µM*	8%
CCN1C(=O)CSC1=Nc1ccc(Cl)c(Cl)c1	i	3%	-3%	-14%	13µM*	-17%
O=C(NC1CC1)c1ccc2nc(-c3ccco3)c(-c3ccco3)nc2c1	/	/	/	/	/	-10%
Cc1cc(/C=N/NC(N)=S)c(C)n1-c1ccc(Cl)c(Cl)c1	?	-1%	-1%	1%	18µM*	11%
O=C(c1ccco1)N1N=C(c2cccs2)CC1c1ccco1 (stereo not given)	i	-4%	1%	11%	0%	3%
Cc1onc(-c2ccccc2Cl)c1C(=O)Oc1cccc2cccnc12	i	-2%	-2%	-1%	18µM*	11%
Cc1cc(Nc2cccc(C(F)(F)F)c2)nc2ccc(NC(=O)c3cccnc3)cc12	i	/	/	/	?	/
Cc1ccc(OCC(=O)Nc2ccc(Cl)c(-c3nc4ncccc4o3)c2)cc1C	i	/	/	/	18µM*	?
Cc1ccc(O)c(C(=O)C=Cc2ccccc2)c1	i	2%	-6%	1%	13µM*	?
CC(C)C(=O)N1CCN(c2ccc([N+](=O)[O-])c(NC(C)c3ccccc3)c2)CC1 (stereo not given)	i	-1%	-27%	5%	20µM*	-1%
Cc1ccc(NC(=O)c2cc3c([nH]c2=O)CC(C)(C)CC3=O)cc1	/	/	/	/	/	-2%
CN1C(=O)c2ccccc2Sc2ccc(NC(=O)c3ccccc3F)cc21	i	/	/	/	18µM*	/
Cc1ccc(S(=O)(=O)N(CC(=O)Nc2ccc3c(c2)OCO3)c2cc(Cl)cc(Cl)c2)cc1	i	/	/	/	-1%	/
CC(C)(C)c1ccc(/C=C(\C#N)C(=O)NC2CC2)cc1	i	0%	4%	12%	35µM*	27%
CCOc1ccc(NC(=O)CSc2nc3nc(C)c(Cc4ccccc4)c(C)n3n2)cc1	i	/	/	/	25µM*	/
Cc1ccc(OCc2ccccc2Br)c([N+](=O)[O-])n1	i	-1%	-3%	-6%	10µM*	1%
COc1ccc(-n2ncc(C(=O)N3CCN(c4ccccn4)CC3)c2C2CCN(C(=O)OC(C)(C)C)CC2)cc1	i	/	/	/	7%	/
CCS(=O)(=O)NCCc1csc2nc(-c3ccc(OC)cc3)nn12	i	/	/	/	20%	/
CC(C)NC(=S)N/N=C/c1cc(Br)ccc1O	?	?	219%	?	?	18µM*
CC(C)(C)c1ccc(C(=O)C[n+]2ccccc2Cl)cc1	/	/	/	/	/	16%
COc1ccc(C(C)=O)cc1COC(=O)C1CCN(C(=O)c2ccc(Cl)cc2)CC1	i	-2%	-1%	8%	20µM*	1%[1.84 µM]
CC(C)CCNC(=O)/C=C/c1ccc(Br)cc1	i	0%	1%	-1%	22µM*	-10%
Nc1[nH]c(=S)nc2nnsc12	/	/	/	/	/	-4%
